Experiment [1] addresses Protein kinase C gamma type (Homo sapiens) (UniProt P05129). The settings on record: at 1 µM.
In experiment [2] the target is T1, Protein kinase C iota type (Homo sapiens) (UniProt P41743).
T1 sequence (whole entry): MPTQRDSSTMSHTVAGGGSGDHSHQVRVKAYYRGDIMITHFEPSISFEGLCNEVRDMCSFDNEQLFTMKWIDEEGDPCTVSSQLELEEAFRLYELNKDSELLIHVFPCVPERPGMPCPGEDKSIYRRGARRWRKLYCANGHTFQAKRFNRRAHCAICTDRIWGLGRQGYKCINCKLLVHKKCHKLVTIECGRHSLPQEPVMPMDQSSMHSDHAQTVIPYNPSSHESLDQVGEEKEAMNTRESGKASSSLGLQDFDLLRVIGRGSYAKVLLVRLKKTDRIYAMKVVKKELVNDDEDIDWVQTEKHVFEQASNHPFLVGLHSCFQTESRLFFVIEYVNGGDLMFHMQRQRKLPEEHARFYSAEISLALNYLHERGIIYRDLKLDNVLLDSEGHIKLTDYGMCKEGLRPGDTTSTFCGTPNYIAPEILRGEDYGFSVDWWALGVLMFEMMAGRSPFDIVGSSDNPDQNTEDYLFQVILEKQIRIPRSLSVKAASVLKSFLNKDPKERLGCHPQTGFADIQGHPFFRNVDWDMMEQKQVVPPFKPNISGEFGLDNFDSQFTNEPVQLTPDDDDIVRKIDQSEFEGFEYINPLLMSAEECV
Conditions: at 0.1 µM.

The target in experiment [3] is T1, Protein kinase C iota type (Homo sapiens). Conditions: at 1 µM.
In experiment [4] the target is Protein kinase C theta type (Homo sapiens) (UniProt Q04759). The settings on record: at 0.1 µM.
Chain of Protein kinase C theta type (Homo sapiens) (Q04759 whole entry, looked up): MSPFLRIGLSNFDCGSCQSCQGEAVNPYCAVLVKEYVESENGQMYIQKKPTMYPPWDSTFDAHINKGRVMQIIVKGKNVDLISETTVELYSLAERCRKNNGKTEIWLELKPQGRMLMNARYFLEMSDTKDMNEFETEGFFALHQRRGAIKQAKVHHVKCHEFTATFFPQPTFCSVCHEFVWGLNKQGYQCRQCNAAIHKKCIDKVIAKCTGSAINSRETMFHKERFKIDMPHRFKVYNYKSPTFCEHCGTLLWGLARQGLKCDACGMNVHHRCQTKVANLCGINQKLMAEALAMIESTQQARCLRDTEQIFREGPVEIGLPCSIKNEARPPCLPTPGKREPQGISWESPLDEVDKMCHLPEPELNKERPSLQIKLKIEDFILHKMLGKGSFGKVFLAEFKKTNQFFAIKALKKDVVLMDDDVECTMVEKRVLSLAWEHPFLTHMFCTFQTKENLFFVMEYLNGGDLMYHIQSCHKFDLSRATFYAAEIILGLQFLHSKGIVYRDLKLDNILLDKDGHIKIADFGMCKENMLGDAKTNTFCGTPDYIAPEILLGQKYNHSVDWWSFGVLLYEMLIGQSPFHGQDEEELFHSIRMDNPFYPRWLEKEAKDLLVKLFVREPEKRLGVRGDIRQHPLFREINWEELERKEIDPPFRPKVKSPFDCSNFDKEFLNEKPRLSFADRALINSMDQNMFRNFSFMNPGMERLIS
Experiment [5] shares this target. The settings on record: at 1 µM.
The target in experiment [6] is Protein kinase C beta type (Homo sapiens) (UniProt P05771). Conditions: at 0.1 µM.
Chain of Protein kinase C beta type (Homo sapiens) (P05771 2-671 limits assumed): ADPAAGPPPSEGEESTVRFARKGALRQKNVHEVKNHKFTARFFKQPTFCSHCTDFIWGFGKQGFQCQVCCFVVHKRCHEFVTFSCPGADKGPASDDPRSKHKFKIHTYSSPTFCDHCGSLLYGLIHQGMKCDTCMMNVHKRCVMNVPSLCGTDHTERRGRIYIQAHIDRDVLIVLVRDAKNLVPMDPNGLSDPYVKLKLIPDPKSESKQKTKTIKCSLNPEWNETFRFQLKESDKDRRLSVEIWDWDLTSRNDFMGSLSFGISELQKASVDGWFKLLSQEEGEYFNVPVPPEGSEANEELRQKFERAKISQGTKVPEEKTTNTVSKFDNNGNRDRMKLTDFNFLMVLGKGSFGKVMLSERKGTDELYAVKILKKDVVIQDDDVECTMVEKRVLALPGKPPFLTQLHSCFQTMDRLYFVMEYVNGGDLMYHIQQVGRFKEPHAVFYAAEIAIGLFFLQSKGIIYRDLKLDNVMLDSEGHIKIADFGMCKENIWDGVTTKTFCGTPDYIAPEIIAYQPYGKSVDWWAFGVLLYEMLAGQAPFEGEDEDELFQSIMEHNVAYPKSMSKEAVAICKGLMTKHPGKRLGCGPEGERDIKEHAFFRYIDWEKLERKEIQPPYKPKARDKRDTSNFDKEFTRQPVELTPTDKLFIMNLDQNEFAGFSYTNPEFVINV
Experiment [7] shares this target. Conditions: at 1 µM.
For experiment [8], the target named is T2, Serine/threonine-protein kinase D1 (Homo sapiens) (UniProt Q15139).
T2 sequence (whole entry): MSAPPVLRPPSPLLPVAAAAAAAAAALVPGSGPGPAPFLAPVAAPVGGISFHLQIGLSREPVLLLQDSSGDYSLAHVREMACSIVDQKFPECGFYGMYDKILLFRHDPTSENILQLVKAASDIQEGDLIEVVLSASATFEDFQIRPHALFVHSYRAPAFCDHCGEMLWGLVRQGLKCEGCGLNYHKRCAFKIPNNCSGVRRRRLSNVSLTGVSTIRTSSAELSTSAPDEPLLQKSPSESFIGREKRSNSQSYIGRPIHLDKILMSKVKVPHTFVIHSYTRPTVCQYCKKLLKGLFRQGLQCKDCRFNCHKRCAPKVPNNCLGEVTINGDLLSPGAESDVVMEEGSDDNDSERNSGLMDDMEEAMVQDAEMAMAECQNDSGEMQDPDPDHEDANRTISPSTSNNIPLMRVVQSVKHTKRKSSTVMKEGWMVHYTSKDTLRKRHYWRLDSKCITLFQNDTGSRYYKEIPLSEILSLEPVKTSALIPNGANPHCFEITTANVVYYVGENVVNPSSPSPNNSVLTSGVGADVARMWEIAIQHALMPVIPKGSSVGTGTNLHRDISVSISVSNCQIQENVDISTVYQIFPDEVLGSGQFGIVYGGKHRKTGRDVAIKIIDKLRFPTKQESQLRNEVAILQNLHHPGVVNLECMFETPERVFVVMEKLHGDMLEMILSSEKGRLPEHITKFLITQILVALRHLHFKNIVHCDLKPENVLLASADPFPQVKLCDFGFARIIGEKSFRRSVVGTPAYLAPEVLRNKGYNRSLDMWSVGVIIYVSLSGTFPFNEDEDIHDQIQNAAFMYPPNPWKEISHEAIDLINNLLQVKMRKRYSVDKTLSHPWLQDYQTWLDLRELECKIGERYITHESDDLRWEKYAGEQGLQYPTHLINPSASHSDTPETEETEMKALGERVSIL
The settings on record: at 0.1 µM.

The target of experiment [9] is T2, Serine/threonine-protein kinase D1 (Homo sapiens). The settings on record: at 1 µM.
The target in experiment [10] is T3, Serine/threonine-protein kinase D2 (Homo sapiens) (UniProt Q9BZL6).
T3 sequence (whole entry): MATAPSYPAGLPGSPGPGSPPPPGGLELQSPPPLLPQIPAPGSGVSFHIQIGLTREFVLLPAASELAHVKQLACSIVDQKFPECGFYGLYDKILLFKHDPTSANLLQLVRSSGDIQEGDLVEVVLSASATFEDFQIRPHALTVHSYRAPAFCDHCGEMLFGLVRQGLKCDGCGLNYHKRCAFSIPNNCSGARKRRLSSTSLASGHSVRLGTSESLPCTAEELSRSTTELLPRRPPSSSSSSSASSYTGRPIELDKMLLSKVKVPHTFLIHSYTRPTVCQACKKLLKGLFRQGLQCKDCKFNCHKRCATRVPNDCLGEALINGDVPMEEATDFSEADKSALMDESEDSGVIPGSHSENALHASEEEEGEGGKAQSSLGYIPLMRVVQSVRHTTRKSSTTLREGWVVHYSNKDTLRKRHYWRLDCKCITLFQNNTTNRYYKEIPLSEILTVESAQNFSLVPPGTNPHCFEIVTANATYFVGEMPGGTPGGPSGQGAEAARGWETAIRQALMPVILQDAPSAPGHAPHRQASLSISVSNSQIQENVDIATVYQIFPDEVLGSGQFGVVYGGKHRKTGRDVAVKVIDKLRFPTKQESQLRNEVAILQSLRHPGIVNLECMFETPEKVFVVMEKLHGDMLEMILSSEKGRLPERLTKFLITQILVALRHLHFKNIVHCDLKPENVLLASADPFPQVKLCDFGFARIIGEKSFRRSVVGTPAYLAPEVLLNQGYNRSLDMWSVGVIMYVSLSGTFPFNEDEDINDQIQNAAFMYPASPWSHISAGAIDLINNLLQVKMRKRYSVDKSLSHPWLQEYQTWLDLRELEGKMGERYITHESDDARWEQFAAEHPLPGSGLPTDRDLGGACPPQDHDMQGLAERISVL
Conditions: at 0.1 µM.

In experiment [11] the target is T3, Serine/threonine-protein kinase D2 (Homo sapiens). The settings on record: at 1 µM.
The target of experiment [12] is T4, Serine/threonine-protein kinase D3 (Homo sapiens) (UniProt O94806).
T4 sequence (whole entry): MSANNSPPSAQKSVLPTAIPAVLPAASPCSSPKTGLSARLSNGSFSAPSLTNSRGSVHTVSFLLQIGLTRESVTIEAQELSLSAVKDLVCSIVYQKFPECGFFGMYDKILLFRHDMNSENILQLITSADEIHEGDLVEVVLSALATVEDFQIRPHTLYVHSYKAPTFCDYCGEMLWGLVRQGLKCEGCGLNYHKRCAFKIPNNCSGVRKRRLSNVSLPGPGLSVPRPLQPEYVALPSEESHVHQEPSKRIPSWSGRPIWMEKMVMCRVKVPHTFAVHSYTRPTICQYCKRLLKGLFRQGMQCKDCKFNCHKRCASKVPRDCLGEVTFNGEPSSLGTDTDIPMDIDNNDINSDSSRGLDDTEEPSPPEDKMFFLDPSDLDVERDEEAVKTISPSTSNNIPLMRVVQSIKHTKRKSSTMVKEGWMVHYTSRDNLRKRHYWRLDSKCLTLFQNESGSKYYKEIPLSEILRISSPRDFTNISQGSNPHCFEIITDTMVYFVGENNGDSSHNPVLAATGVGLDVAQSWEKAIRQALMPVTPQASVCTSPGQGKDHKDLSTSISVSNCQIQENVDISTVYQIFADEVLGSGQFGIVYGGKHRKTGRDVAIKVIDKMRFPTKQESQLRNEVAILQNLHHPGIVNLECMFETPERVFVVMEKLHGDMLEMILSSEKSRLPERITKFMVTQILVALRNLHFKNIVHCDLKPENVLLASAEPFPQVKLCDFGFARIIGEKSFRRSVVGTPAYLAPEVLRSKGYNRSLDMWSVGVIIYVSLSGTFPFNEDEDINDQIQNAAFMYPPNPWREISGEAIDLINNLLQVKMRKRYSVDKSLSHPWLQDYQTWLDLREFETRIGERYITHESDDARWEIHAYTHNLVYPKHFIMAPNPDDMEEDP
Conditions: at 0.1 µM.

In experiment [13] the target is T4, Serine/threonine-protein kinase D3 (Homo sapiens). The settings on record: at 1 µM.
Experiment [14] addresses T5, cGMP-dependent protein kinase 1 (Homo sapiens) (UniProt Q13976).
T5 sequence (whole entry): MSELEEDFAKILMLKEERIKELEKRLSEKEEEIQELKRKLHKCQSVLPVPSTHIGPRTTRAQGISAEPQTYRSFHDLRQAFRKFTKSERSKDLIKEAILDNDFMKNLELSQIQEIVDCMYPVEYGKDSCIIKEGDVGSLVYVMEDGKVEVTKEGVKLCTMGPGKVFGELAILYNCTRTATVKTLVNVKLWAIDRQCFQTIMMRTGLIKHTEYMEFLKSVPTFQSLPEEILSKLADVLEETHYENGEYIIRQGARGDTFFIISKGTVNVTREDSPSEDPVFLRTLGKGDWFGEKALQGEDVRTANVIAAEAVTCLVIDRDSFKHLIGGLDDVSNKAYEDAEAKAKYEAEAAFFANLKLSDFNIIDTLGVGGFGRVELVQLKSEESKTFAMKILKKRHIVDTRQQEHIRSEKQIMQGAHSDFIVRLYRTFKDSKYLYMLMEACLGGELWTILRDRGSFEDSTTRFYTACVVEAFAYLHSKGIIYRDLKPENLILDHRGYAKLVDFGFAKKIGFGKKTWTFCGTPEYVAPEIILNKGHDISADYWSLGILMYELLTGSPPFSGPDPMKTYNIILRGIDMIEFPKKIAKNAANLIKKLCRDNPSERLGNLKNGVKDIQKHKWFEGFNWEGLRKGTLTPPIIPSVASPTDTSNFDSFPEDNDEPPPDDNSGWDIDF
The settings on record: at 0.1 µM.

Experiment [15] deals with T5, cGMP-dependent protein kinase 1 (Homo sapiens). The settings on record: at 1 µM.
The target in experiment [16] is T6, cGMP-dependent protein kinase 2 (Homo sapiens) (UniProt Q13237).
T6 sequence (whole entry): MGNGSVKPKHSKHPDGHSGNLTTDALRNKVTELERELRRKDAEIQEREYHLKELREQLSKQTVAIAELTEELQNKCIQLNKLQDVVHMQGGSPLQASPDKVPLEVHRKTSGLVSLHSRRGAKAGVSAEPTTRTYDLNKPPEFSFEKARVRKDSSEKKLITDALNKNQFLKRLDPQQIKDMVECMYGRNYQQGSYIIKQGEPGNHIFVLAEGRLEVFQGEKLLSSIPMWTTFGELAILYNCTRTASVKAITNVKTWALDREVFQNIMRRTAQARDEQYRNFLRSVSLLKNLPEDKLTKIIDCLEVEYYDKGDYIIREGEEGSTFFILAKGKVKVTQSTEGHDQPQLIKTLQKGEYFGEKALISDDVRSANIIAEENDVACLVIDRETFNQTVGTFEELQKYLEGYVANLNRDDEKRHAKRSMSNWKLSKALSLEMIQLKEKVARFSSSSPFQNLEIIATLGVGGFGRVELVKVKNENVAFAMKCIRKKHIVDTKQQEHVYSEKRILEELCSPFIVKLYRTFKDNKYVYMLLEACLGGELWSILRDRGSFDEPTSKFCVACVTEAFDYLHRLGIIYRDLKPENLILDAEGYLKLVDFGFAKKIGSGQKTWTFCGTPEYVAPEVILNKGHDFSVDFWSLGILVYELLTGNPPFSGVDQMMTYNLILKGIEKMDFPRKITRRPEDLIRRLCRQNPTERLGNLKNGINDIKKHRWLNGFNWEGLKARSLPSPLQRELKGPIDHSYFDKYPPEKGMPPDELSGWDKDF
The settings on record: at 0.1 µM.

The target of experiment [17] is T6, cGMP-dependent protein kinase 2 (Homo sapiens). The settings on record: at 1 µM.
Experiment [18] has as its target T7, cAMP-dependent protein kinase catalytic subunit PRKX (Homo sapiens) (UniProt P51817).
T7 sequence (whole entry): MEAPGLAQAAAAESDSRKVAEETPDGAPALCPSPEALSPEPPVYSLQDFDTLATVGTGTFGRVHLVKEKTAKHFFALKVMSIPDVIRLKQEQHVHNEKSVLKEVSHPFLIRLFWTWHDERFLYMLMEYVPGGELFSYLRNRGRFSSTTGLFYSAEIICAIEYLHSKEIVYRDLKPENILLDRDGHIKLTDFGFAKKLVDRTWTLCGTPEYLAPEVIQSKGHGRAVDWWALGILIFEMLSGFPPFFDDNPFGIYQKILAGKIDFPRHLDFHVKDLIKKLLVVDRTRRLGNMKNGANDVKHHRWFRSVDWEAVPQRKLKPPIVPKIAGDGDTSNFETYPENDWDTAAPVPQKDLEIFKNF
Conditions: at 0.1 µM.

In experiment [19] the target is T7, cAMP-dependent protein kinase catalytic subunit PRKX (Homo sapiens). Conditions: at 1 µM.
Experiment [20] addresses Rho-associated protein kinase 1 (Homo sapiens) (UniProt Q13464). Conditions: at 0.1 µM.

Chain of Rho-associated protein kinase 1 (Homo sapiens) (Q13464 2-1354 limits assumed): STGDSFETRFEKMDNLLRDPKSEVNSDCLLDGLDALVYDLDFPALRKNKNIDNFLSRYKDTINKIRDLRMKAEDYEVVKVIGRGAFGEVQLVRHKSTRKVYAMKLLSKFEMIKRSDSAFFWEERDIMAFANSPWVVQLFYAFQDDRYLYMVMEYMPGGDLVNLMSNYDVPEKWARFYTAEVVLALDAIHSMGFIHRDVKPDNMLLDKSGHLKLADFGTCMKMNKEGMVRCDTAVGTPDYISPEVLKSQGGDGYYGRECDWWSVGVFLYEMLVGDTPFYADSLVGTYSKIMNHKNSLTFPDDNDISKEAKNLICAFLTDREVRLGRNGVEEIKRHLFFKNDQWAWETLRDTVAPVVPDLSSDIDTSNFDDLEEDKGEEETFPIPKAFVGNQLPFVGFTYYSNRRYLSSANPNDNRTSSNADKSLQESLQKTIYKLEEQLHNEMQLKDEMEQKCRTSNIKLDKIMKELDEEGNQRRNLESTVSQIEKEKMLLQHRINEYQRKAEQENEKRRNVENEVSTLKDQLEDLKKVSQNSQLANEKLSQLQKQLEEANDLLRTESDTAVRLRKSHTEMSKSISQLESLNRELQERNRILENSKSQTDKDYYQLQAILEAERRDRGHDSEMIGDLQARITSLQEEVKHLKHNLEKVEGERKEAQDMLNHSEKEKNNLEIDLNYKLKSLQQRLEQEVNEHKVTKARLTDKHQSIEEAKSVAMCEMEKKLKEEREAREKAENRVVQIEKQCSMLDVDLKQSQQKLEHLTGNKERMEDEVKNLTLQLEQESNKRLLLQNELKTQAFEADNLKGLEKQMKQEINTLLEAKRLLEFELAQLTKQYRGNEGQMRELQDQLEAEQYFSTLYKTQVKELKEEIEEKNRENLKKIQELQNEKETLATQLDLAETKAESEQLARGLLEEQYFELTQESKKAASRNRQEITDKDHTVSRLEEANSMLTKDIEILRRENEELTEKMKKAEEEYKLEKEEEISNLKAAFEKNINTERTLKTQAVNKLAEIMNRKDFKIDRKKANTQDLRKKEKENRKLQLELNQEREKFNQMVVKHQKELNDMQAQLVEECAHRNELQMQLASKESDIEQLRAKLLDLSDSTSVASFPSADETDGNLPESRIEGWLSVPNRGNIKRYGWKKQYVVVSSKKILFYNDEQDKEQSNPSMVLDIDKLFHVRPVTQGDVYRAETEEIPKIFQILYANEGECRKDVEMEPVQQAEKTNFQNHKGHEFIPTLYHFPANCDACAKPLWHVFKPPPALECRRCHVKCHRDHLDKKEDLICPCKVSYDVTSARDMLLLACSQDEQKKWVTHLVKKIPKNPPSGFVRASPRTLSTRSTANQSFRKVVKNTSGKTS

As for `CN(C)c1ccc2c(c1)/C(=C/Nc1ccc(S(N)(=O)=O)cc1)C(=O)N2`, the inhibition in experiment [1] came to 2.72%; in experiment [2], 2.24%; in experiment [3], 1.5%; in experiment [4], 1.16%; in [5] it was 0.84%; in experiment [6] it was 1.61%. The inhibition was determined as 1.98% in experiment [7]; 2.16% in experiment [8]; 7.78% in [9]; 1.23% in experiment [10]; 5.28% in experiment [11]; 3.16% in experiment [12]. Moreover, the inhibition in experiment [13] came out at 4.44%; in experiment [14], 2.39%; in experiment [15], 1.76%; in [16], 1.53%; in experiment [17], 8.65%; in experiment [18] it was 0.94%. Also, the inhibition turned out to be 2.58% in [19] and 0.76% in experiment [20].
With `Nc1nccc(-c2c(-c3ccc(F)cc3)ncn2C2CCC(O)CC2)n1` (stereo not given), the inhibition in [1] is 2.37%; in experiment [2], 1.25%; in experiment [3] it was 0.01%; in experiment [4], -0.81%; in experiment [5], 0.4%; in experiment [6] it was 1.56%. Further, the inhibition in experiment [7] was 16.3%; in experiment [8], 0.14%; in [9] it was 18.5%; in [10] it was 0.03%; in experiment [11] it was 23.3%; in experiment [12], -0.31%. The inhibition in experiment [13] is 19.4%; in experiment [14], -1.29%; in experiment [15], 0.27%; in [16] it was -0.66%; in experiment [17], -0.24%; in [18] it was -0.76%. Moreover, the inhibition was -0.96% in [19] and 0.4% in experiment [20].

These data come from ChEMBL document CHEMBL1961873, “Compounds: GSK PKIS; Assays: Nanosyn kinase panel” (2012).
